According to PubChem BioAssay (Tox21):
Values joined by “and” are separate entries in the source; they are usually repeats but may differ in a detail not shown here. Equal entries are not always repeated. Records with an inconclusive call do not appear. Where a call stands in place of a potency, no number is given. Some structures have more than one record in an assay (separate samples or runs), and their calls can disagree. Active and inactive are the calls of the source. Calls follow the shape of the dose curve; as a rule, active = well fitted cell-killing curve with a large enough effect in the repeat runs; inconclusive = weak or mixed curves, or effect the other way; inactive = flat fitted curve, though single readings scatter.

Assay: qHTS assay to identify small molecule agonists of the estrogen receptor beta (ER-beta) signaling pathway - cell viability counter screen (AID 1259380); also: nearly all actives have a fitted effect of over 30% in size
Conditions: ER-beta-bla HEK293T viability, CellTiter-Glo luminescence, 16 h; series mostly up to 92.4 µM
Source text: National Center for Advancing Translational Sciences [NCATS]
NIH Chemical Genomics Center [NCGC]
U.S. Environmental Protection Agency [EPA]
National Institutes of Environmental Health Sciences [NIEHS]
National Toxicology Program [NTP]
U.S. Food and Drug Administration [FDA]
Estrogen receptor (ER), a nuclear hormone receptor, plays an important role in development, metabolic homeostasis and reproduction. Two subtypes of ER, ER-alpha and ER-beta, have similar expression patterns with some uniqueness in both types. Endocrine disrupting chemicals (EDCs) and their interactions with steroid hormone receptors like ER causes disruption of normal endocrine function. To identify the compounds that activate ER signaling, an ER beta-UAS-bla GripTite cell line (Life Technologies, Madison, WI, USA) containing a beta-lactamase reporter gene under the control of an UAS response element was used to screen Tox21 10K compound library. The cytotoxicity of the Tox21 compound library against the ER-beta-bla cell line was tested in parallel by measuring the cell viability using CellTiter-Glo assay in the same wells.
Tox21 Assay Protocol Summary:
ER-beta-UAS-bla HEK293T cells were dispensed at 2,000 cells/5 uL of assay medium containing 2% charcoal stripped FBS per well into black wall/clear-bottom 1536-well plates using a Multidrop Combi (ThermoFisher Scientific, Waltham, MA) dispenser. After the assay plates were incubated at a 37C and 5% CO2 for 6 hr, 23 nL of compounds dissolved in DMSO, positive controls or DMSO only was transferred to the assay plate by a Pintool station (Kalypsys, San Diego, CA). The plates were incubated at 37C and 5% CO2 for 16 hr. Then 1 uL of LiveBLAzerTM B/G FRET substrate was added using a BioRAPTR FRD (Flying Reagent Dispenser, Aurora Discovery, San Diego, CA) and then the plates were incubated at room temperature for 2 hours, and fluorescence intensity was measured by an Envision plate reader (PerkinElmer, Shelton, CT). For cell viability readout that measures cytotoxicity, 4 uL/well of CellTiter-Glo reagent was added into the assay plates using a FRD. After 30 min incubation at room temperature, the luminescence intensity in the plates was measured using a ViewLux (PerkinElmer) plate reader.
Potency is read from the fitted curve at half-maximal effect.

| SMILES | Potency |
| --- | --- |
| O=C(Cl)OCCOCCOC(=O)Cl | inactive |
| C=C(Cl)Cl | inactive |
| CCC1(CC)C(=O)NC(=O)NC1=O | inactive |
| C1CS1 | inactive |
| O=C(Cc1ccccc1)c1ccccc1 | inactive |
| CCC(C)(C)c1ccc(O)c(C(C)(C)CC)c1 | 21.4 µM (active) and 24.3 µM (active) |
| O=[N+]([O-])c1cc(Cl)c(Cl)cc1Cl | inactive |
| O=C(O)c1cc(Cl)ccc1Cl | inactive |
| Nc1ccccc1C(=O)OCCc1ccccc1 | 9.73 µM (active) and 7.7 µM (active) |
| COCc1cnc(C2=NC(C)(C(C)C)C(=O)N2)c(C(=O)O)c1 (stereo not given) | inactive |
| NNCCO | inactive |
| N#CC(C#N)=C(C#N)C#N | inactive |
| O=C(O)C(F)(F)C(F)(F)C(F)(F)C(F)(F)C(F)(F)C(F)(F)C(F)(F)C(F)(F)F | 12.2 µM (active) |
| CCNC(=O)NC(=O)/C(C#N)=N/OC | inactive |
| C=CCc1ccc(OC(=O)Cc2ccccc2)c(OC)c1 | inactive |
| CC(C)OC(=O)Cc1ccccc1 | inactive |
| COc1ccccc1N1CCNCC1 | inactive |
| CC(C)[C@@H](C(=O)O[C@@H](C#N)c1cccc(Oc2ccccc2)c1)c1ccc(Cl)cc1 | inactive |
| CCCC1CCCCN1 (stereo not given) | inactive |
| Clc1ccc(Cl)c(Cl)c1 | inactive |

| SMILES | Potency |
| --- | --- |
| O=C(CCl)CCl | inactive |
| CC[N+]1(CCOC(=O)C(O)(c2ccccc2)c2ccccc2)CCCCC1 | inactive |
| Cc1cnc(C2=NC(C)(C(C)C)C(=O)N2)c(C(=O)O)c1 (stereo not given) | inactive |
| CN1C[C@H](C(=O)N[C@]2(C)O[C@@]3(O)[C@@H]4CCCN4C(=O)[C@H](Cc4ccccc4)N3C2=O)C=C2c3cccc4[nH]cc(c34)C[C@H]21 | 21.8 µM (active) and 7.16 µM (active) |
| COP(=O)(OC)OC(Br)C(Cl)(Cl)Br (stereo not given) | inactive |
| C=CCN1C[C@H](C)N([C@H](c2ccc(C(=O)N(CC)CC)cc2)c2cccc(OC)c2)C[C@H]1C | inactive |
| OCC1CO1 (stereo not given) | inactive |
| COC(=O)C1(O)c2ccccc2-c2ccccc21 | inactive |
| FC(F)OC(F)(F)C(F)Cl (stereo not given) | inactive |
| CC(C)(C#N)C(C)(C)C#N | inactive |
| CCCN(CCC)c1c([N+](=O)[O-])cc(C(C)C)cc1[N+](=O)[O-] | inactive |
| NC(=O)CF | inactive |
| C[Si](Cn1cncn1)(c1ccc(F)cc1)c1ccc(F)cc1 | inactive |
| C[N+](C)(C)CC1CO1 (stereo not given) | inactive |
| CC(Cc1ccccc1)NCc1ccccc1Cl (stereo not given) | inactive |
| Clc1ccccc1 | inactive |
| CCCC(C)(COC(N)=O)COC(=O)NC(C)C (stereo not given) | inactive |
| CCCCNC(=O)OCC#CI | 60.8 µM (active) and inactive |
| CCCSP(=S)(OCC)Oc1ccc(SC)cc1 (stereo not given) | inactive |
| CCc1ccccc1N | inactive |
